# Experimental data taken from PubChem BioAssay AID881 (National Center for Advancing Translational Sciences (NCATS), 2007).
# About 610 (0.55%) of roughly 110,000 compounds were called active. A call without a number means that no potency is given here. About 3% were inconclusive and are not listed. The sample as a whole holds a higher share of actives than the screen did. Unmarked numbers belong to inactive results. Calls follow the shape of the dose curve; as a rule, active = well fitted inhibition curve with a large enough effect; inconclusive = small, poorly fitted or top-dose-only effect; inactive = no such curve, though single readings can be large or run the other way.
# Biological target: Polyunsaturated fatty acid lipoxygenase ALOX15B (Homo sapiens) (UniProt O15296)
# Test: qHTS Assay for Inhibitors of 15-hLO-2 (15-human lipoxygenase 2); also: nearly all actives have a fitted effect of over 60% in size
# Details: purified 15hLO-2, xylenol orange hydroperoxide absorbance; series mostly up to 57.1 µM
# Source text: Assay Overview: NIH Molecular Libraries Screening Centers Network [MLSCN] NIH Chemical Genomics Center [NCGC] MLSCN Grant: MH081283-01A1 PI Name: Holman, T.R., University of California, Santa Cruz Human lipoxygenase 15hLO-2 is a member of the closely related lipoxygenase family of enzymes which catalyze the site-specific oxidation of arachidonic acid to various hormone precursor molecules and as such is a candidate for drug development in a variety of disease areas, such as cancer and inflammation. Inhibition of 15hLO-2 activity was screened by utilizing arachidonic acid as a substrate. The extent of hydroperoxide product formation was measured by a secondary chromogenic reaction in which xylenol orange (XO, Sigma-Aldrich, cat. number 39,818-7) reacts with the ferric ions produced from the reaction between the hydroperoxide and ferrous ions. The Fe(III)-XO complex is characterized with red-shifted absorbance at 560 nm. A purified preparation of human 15hLO-2 was supplied by Professor Ted Holman, University of California, Santa Cruz.
# Assay Protocol: Buffer: 25 mM Hepes pH 7.5, 0.01% Triton X-100. Reagents/Controls: Buffer in columns 3 and 4 as negative control (no enzyme). Substrate solution: 45 uM arachidonic acid (Sigma-Aldrich, St. Louis, MO) final concentration dispensed throughout the plate. Enzyme: 50 nM 15hLO-2 final concentration in columns 1, 2, 5-48. Column 1 is neutral (100% activity). Column 2 contained pin-transferred titration of NDGA (nordihidroguaiaretic acid, Sigma-Aldrich, N 5023, top concentration 10 mM in DMSO, then 1:2 dilution in duplicate). (Dilution factor: 23 nL into 4 uL.) Chromogenic detection reagent (divalent iron/xylenol orange, Fe-XO): 200 uM xylenol orange plus 300 uM ferrous ammonium sulfate prepared freshly in 50 mM sulfuric acid. Assay Steps: Three uL of enzyme were dispensed to 1536-well Greiner black clear bottom plates. Compounds and controls (23 nL) were transferred via Kalypsys PinTool. The plates were incubated for 15 min at room temperature, and then 1 uL of substrate solution was added to start the reaction. After room temperature incubation for 90 minutes, 4 uL of Fe-XO solution was added to each well followed by a short spin (1000 rpm, 15 sec) and the plates were then incubated for 30 min. The absorbance at 405 and 573 nm were measured using ViewLux (Perkin-Elmer) High-throughput CCD imager and absorbance protocol settings. The 573-to-405 absorbance ratio was used to compute reaction progress.
# Potency is read from the fitted curve at half-maximal effect.
# Chain of Polyunsaturated fatty acid lipoxygenase ALOX15B (Homo sapiens) (O15296 whole entry, looked up): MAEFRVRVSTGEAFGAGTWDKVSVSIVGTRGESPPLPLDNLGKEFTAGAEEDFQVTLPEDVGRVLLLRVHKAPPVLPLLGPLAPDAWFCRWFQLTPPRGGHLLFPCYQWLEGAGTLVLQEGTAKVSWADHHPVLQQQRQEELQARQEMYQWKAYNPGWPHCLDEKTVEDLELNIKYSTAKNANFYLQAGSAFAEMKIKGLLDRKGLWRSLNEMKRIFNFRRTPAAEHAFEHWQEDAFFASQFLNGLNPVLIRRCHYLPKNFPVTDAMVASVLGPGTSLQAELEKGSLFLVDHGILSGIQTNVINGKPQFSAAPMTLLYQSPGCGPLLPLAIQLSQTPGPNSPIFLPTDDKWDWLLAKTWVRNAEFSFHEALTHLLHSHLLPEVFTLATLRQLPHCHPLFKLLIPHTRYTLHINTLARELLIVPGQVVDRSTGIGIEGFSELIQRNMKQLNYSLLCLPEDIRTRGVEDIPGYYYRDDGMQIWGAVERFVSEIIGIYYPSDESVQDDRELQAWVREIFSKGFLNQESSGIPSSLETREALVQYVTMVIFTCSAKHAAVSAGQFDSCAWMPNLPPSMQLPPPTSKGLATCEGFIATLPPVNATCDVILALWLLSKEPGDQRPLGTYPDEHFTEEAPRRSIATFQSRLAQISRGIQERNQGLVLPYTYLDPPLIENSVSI
Compound,"activity change, negative = inhibition",Potency
Cc1cccc(-n2cnc(C(=O)Nc3cccnc3)c2)n1,inactive,–
O=c1cc(-c2ccc(O)c(O)c2)oc2cccc(O)c12,–,12.6 µM (active)
O=c1[nH]c2ccccc2n2c(-c3ccccc3)nnc12,–,10 µM (active)
O=C(NCc1ccc2c(c1)OCO2)C12CC3CC(CC(C3)C1)C2,inactive,–
CCOC(=O)N1CCC(Nc2c(NCCCN3CCN(CC)CC3)c(=O)c2=O)CC1,inactive,–
CC(C)Nc1ncnc2c1nnn2Cc1ccccc1,inactive,–
COc1ccc(Nc2cc(=O)oc3ccccc23)cc1,inactive,–
O=C(CSCc1ccc(Cl)cc1)N1CCCCC1,inactive,–
S=C(NCc1ccc(Cl)cc1)NC12CC3CC(CC(C3)C1)C2,–,15.8 µM (active)
CCN(CC)c1ccc(NC(=O)c2ccc(Cl)nc2)cc1,inactive,–
COc1ccc(N(CC(=O)NC2CCCCC2)S(=O)(=O)c2c(C)[nH]c(=O)[nH]c2=O)cc1,inactive,–
Cc1cnc(NC(=O)CSc2nnc(C)s2)s1,inactive,–
CCCC1NC(=O)NC(C)=C1C(=O)OCC (centres undefined),inactive,–
CCN(CC)CCn1c(=S)[nH]c2ncccc2c1=O,inactive,–
COc1ccc(-c2c(C)cc3oc(=O)cc(-c4ccccc4)c3c2C)cc1C=O,-27.8% [at 0.0915 µM],–
Cc1nnc(NC(=O)CSc2nc(C3CCCCC3)nc3ccccc23)s1,inactive,–
CCOC(=O)c1c(NC(C)=O)sc2c(O)c(Br)ccc12,inactive,–
CCCCOC(=O)Nc1sc2nc(C)cc(C)c2c1-n1cccc1,inactive,–
COc1ccc(Nc2nc(-c3ccccc3)cs2)cc1,inactive,–
CCC(=O)Nc1ccc(C(=O)Nc2cccc(OC)c2)cc1,inactive,–
COC(=O)CSc1nnc(-c2cccnc2)o1,inactive,–
O=C(c1cccc(N2CCCC2=O)c1)N1CCOCC1,inactive,–
Cc1cc2oc(=O)cc(-c3ccccc3)c2c(C)c1/C=C/c1ccc(F)cc1,-8.43% [at 0.0915 µM],–
Cc1ccccc1NC(=S)Nc1cccc([N+](=O)[O-])c1,inactive,–
O=C(Nc1ccccc1)c1ccccc1NC(=O)C(F)(F)F,inactive,–
Cc1ccc(NC(=S)Nc2ncccc2C)c(C)c1,–,7.94 µM (active)
CCc1c(O)nc(SCC(=O)Nc2ccccc2)n(C(C)CC)c1=O (centres undefined),inactive,–
Cc1ccc(-c2cc(=O)c3ccc(Cl)cc3[nH]2)cc1,-2.63% [at 0.0915 µM],–
CCN1C(=O)/C(=C2/Sc3ccccc3N2CCCS(=O)(=O)O)SC1=S,–,15.8 µM (active)
